Experimental data reported in paper PMC5540273 (PLoS ONE, 2017).

System: EPHA2
Conditions: concentration: 1 μM, replicates: in singlicate; n = 1
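Further: KINOMEscan kinase panel screen.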

Structure (SMILES) | %Inh [%]
CN1C(=O)C(Nc2cc(Cl)c(O)c(Cl)c2)=C(c2ccc(Cl)cc2)C1=O [SB-404321] | 0
CCC(=O)c1c(-c2ccccc2)c2cc(Cl)ccc2c(=O)n1Cc1cc(C(=O)NC2CC2)n(C)n1 | 3
COc1cccc(C2=C(Nc3cccc(C(=O)O)c3)C(=O)NC2=O)c1 [SB-390770] | 23
O=C(Nc1ccc2c(c1)OCO2)NC1CCN(c2ccnc(NCc3ccc(F)cc3)n2)CC1 [GSK1379859] | 0
COc1cc2nccc(Nc3cccc(Oc4ccccc4)c3)c2cc1OC.Cl [GW284543] | 0
COc1cc(Nc2nccc(N3CCC(NC(=O)C(C)c4ccc(Cl)cc4)C3)n2)cc(OC)c1OC (stereo not shown) [GSK1379757] | 23
Cc1ccccc1COc1cc(-n2cnc3cc(Cl)ccc32)sc1C(N)=O [GW813349] | 6
CCC(=O)c1c(-c2ccccc2)c2cc(Cl)ccc2c(=O)n1Cc1cc(S(C)(=O)=O)n(CCC(C)(C)O)n1 | 22
Cc1nn2c(=O)cc(N3CCOCC3)nc2n1Cc1cccc(Cl)c1Cl [GSK2342769] | 10
COc1ccc(Nc2nccc(N3CCC(NS(=O)(=O)c4ccc(NC(C)=O)cc4)C3)n2)cc1 (stereo not shown) [GSK1379729] | 21
Cc1cccc(-c2nc(Nc3ccc4c(cnn4C)c3)c3ccccc3n2)n1 [GW876731] | 0
C[C@@H]1CC[C@H](C(=O)NC2CCCCC2)CN1c1cc(-c2ccc3c(N)n[nH]c3c2)nc(N)n1 [GSK2291363] | 23
COc1cc2ncn(-c3cc(OCc4ccncc4Br)c(C(N)=O)s3)c2cc1OC [GW854278] | 10
Cc1ccc(-c2ccc3c(ccc4sc5c(c43)NC[C@@H](C)N=C5N(C)C)n2)cn1 | 0
COc1ccc(-c2coc3ccc(-c4nnc(SCc5cccc(C#N)c5)o4)cc23)cc1 | 3
Cc1cc(Nc2nc(-c3cccc(C)n3)nc3ccccc23)ccn1 [GW872411] | 0
Cl.NS(=O)(=O)c1cccc(Nc2cc(-c3ccc(F)cc3)n[nH]2)c1 [GW824645] | 0
CC(C)(C)c1ccc(C(=O)Nc2cn3cc(-c4ccccc4)ccc3n2)cc1 | 0
CCn1c(-c2ccoc2)nc2cnccc21 [SB-733887] | 0

Structure (SMILES) | %Inh [%]
Nc1n[nH]c2nnc(-c3ccccc3)c(-c3ccccc3)c12 [GW554060] | 6
CN(C)c1cc(-c2ccc3c(N)n[nH]c3c2)nc(N)n1 [GSK2219329] | 0
Nc1ncnc2c1ncn2-c1cccc(F)c1 [SKF-97560] | 9
Nc1nc(-c2ccccc2F)c(-c2ccnc3ccccc23)s1 [GW560459] | 0
CCn1c(-c2nonc2N)nc2ccccc21 [SB-693162/GW549034] | 0
Cc1ccc(Oc2ccc(Nc3ncnc4cc[nH]c34)cc2C)cn1 | 16
Cc1nnc(-c2ccc(C)c(-c3ccc(C(=O)O)cc3)c2)o1 [GW608005] | 0
CCS(=O)c1ccc(-c2coc3ccc(-c4nnc(C)o4)cc23)cc1 (stereo not shown) | 13
COC(=O)c1c(-c2ccccc2)c2cc(C)ccc2c(=O)n1Cc1ccccc1 | 0
Nc1nccc2scc(-c3ccc4c(c3)CCN4C(=O)Cc3ccccc3)c12 [GSK2576924] | 6
OCCCNc1nccc(-c2c(-c3cccc(C(F)(F)F)c3)nn3cc(C(F)(F)F)ccc23)n1 [GW630813] | 0
O=c1cc(N2CCOCC2)nc2n(Cc3ccc(F)c(Cl)c3)ccn12 [GSK2297099] | 0
Cc1nnc(-c2ccc3ncn(-c4ccc(S(C)=O)cc4)c3c2)o1 (stereo not shown) | 0
COC(=O)c1c(-c2ccccc2)c2cc(Br)ccc2c(=O)n1Cc1ccc(NC(=O)CCC(=O)O)cc1 | 0
COc1cc(OC)cc(-c2cc3cnc(N)nc3nc2NC(=O)NC(C)(C)C)c1 | 0
Nc1ncnc2c1ncn2-c1ccc(Cl)cc1 [AH2635] | 12
Cl.c1ccc(Cn2cnc3cc(Nc4ncnc5ccccc45)ccc32)cc1 [GW272142] | 0
CCC(=O)c1c(-c2ccccc2)c2cc(Cl)ccc2c(=O)n1Cc1ccc(C(=O)O)cc1 | 0
